Screens: PubChem, National Center for Advancing Translational Sciences (NCATS)
Most compounds without a hit are left out; they make up all but 10% or so of the library.
KB-V1 cytotox: qHTS assay for MDR1-selective chemotherapeutics: Primary screen using the drug-selected MDR subline cells KB-V1 | KB-V1 MDR cells viability, CellTiter-Glo, 72 h | Potency, µM (doses to about 46.1 µM), usual class: cytotoxic | 400,000 compounds, 3.4% hits; note: % is set by controls: 0 for no effect and ±100 for the full control effect; nearly all actives have a fitted effect of over 60% in size
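qHTS viability screen in drug-selected KB-V1 MDR cells: 72 h compound treatment at 37 degrees C, ATP luminescence end point.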
KB-3-1 cytotox: qHTS assay for MDR1-selective chemotherapeutics: Primary screen using the parental adenocarcinoma cell KB-3-1 | Potency, µM (titrated, usually from 46.1 µM), most hits filed as cytotoxic | 400,000 compounds, 1.4% hits | KB-3-1 viability, CellTiter-Glo ATP luminescence, 72 h; note: % is set by controls: 0 for no effect and ±100 for the full control effect; nearly all actives have a fitted effect of over 60% in size
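Screening of KB-3-1 cells (DMEM, 10% FBS, phenol-red free) ran from lowest to highest compound concentration; after 72 h at 37 °C viability was read luminescently and curves fitted.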
SW480 rerep: A quantitative high throughput screen for small molecules that induce DNA re-replication in SW480 colon adenocarcinoma cells; SW480 DNA re-replication, Hoechst DNA content imaging, 48 h; Potency, µM (highest dose often 46.1 µM), without a hit: at the highest dose re-replication activation, actives largely listed as activators; 340,000 compounds, 1.8% hits; note: % of control where 0% means no effect; nearly all actives have a fitted effect of over 55% in size
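SW480 cells exposed to compounds for 48 hr at 37 C, 5% CO2, then Hoechst-stained 40 min. Nuclear DNA content imaged by fluorescence scanning (405 nm excitation, 500-530 nm emission); re-replication scored as increased high-intensity nuclei.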
RORgamma inh: qHTS for inhibitors of ROR gamma transcriptional activity. Potency, µM (top dose mostly 53.6 µM), inactives show at the top dose activity change, negative = inhibition, most hits filed as inhibitors. 310,000 compounds, 5.4% hits. Drosophila S2 Gal4-RORgamma UAS-luciferase reporter, 20 h; note: % is set by controls: 0 for no effect and ±100 for the full control effect; nearly all actives have a fitted effect of over 60% in size
Target sequence (P51450 whole entry, looked up, the tested form may be a part): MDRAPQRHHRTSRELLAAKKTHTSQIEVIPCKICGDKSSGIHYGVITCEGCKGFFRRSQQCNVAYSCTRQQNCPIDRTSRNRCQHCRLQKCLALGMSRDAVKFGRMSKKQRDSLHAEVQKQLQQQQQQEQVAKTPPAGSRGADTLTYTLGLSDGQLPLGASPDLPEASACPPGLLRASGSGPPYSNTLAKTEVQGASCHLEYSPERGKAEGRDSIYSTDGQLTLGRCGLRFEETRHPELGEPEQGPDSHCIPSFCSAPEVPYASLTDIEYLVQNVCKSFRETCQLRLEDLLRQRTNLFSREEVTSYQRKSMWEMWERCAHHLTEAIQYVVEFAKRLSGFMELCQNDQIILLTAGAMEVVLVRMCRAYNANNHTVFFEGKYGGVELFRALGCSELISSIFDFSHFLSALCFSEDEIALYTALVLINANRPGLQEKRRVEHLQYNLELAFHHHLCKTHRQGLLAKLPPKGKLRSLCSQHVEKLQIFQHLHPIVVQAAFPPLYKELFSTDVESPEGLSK
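Luciferase reporter read in Schneider cells carrying Gal4-RORγ (mouse) and UAS-Photinus luciferase; cells given compound 1 h before 700 uM copper sulfate induction, then incubated 20 h at ambient temperature.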
MCF10A rerep: A quantitative high throughput screen for small molecules that induce DNA re-replication in MCF 10a normal breast cells | Potency, µM (series often up to 46.1 µM), without a hit: top-dose activity, positive = re-replication, actives largely listed as activators | MCF 10A DNA re-replication, Hoechst nuclear intensity, 48 h | 350,000 compounds, 2.9% hits; note: % of control where 0% means no effect; nearly all actives have a fitted effect of over 50% in size
Gal4-VP16 FLuc: VP16 counterscreen qHTS for inhibitors of ROR gamma transcriptional activity. Drosophila S2 Gal4-VP16 UAS-luciferase, luminescence, 20 h. Potency, µM (doses to about 53.6 µM), inactives show at the top dose activity, negative = inhibition, hits mostly inhibitors. 310,000 compounds, 3.5% hits;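 note: Gal4-VP16 expression switched on by copper sulfate through the metallothionein promoter; % is set by controls: 0 for no effect and ±100 for the full control effect; nearly all actives have a fitted effect of over 50% in size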
* = called active by the depositor; i = inactive; ? = inconclusive; · = no result given; [ ] = remark or other dose. Calls come from the whole dose curve; as a rule, active = well fitted curve in the direction sought with a large enough effect; inconclusive = small, poorly fitted or top-dose-only effect, or another doubt; inactive = no such curve, though single readings can be large; an effect the other way counts as inactive or inconclusive. Potency is the fitted concentration of half-maximal effect.

SMILES | KB-V1 cytotox | KB-3-1 cytotox | SW480 rerep | RORgamma inh | MCF10A rerep | Gal4-VP16 FLuc
O=C(CCCOc1ccc(Cl)cc1Cl)N1CCc2ccccc2C1 | ? | i | 2.6µM* | ? | 3.3µM* | ?
O=C(CN1CCCCC1)NNc1nc(-c2ccccc2)c2cc(Br)ccc2n1 | ? | i | 0% | 0.5µM* | -1% | 1.6µM*
O=C1CC(SCc2nc3ccccc3[nH]2)C(=O)N1c1ccc(Cl)cc1 (stereo not given) | i | i | 1% | 3.5µM* | -1% | 6.3µM*
Cc1ccc(Cl)cc1N1CCN(C(=O)c2cccn2-c2nnc(N3CCCC3)s2)CC1 | i | i | · | · | · | ·
Fc1ccc(CNC(=S)Nc2ccccc2F)cc1 | i | i | 0% | ? | -3% | ?
CCOC(=O)Nc1c(C(=O)OC)[nH]c2cc(OC)ccc12 | 23µM* | 21µM* | ? | 25% | 24% | -16%
COc1ccc(-n2c(=O)cnc3cnc(N(C)C)nc32)cc1 | · | · | · | 8% | · | -8%
COC(=O)c1sc(NC(=O)C(C)C)c(C(=O)OC)c1C | i | i | -3% | ? | 2% | 1%
Cc1ccccc1-c1cc2nc(NCCN3CCNC3=O)n(C)c(=O)c2s1 | i | i | · | · | · | ·
CCN(CC)C(=O)[C@H]1C[C@H](CC(=O)NCc2cccc(C(F)(F)F)c2)C(=O)N2CCc3c([nH]c4cc(-c5ccco5)ccc34)[C@]12C | ? | 15µM* | 13%[9.22 µM] | · | ? | ·
CCOC(=O)c1cnc2c(ccc3ccccc32)c1Nc1ccccc1OCC | i | i | · | · | · | ·
CCCNC(=S)NC1CCCC1 | i | i | -9% | 11µM* | 5% | ?
Cc1cccc(CN2C(=O)c3ccccc3S(=O)(=O)c3ccc(C(=O)N4CCN(c5cc(C)ccc5C)CC4)cc32)c1 | i | i | · | · | · | ·
CCOc1ccc(NC(=O)CSc2nnc(-c3ccc(C)cc3)c(-c3ccc(C)cc3)n2)cc1 | i | i | · | · | · | ·
Clc1ccccc1CNCCCSc1nnnn1-c1ccccc1 | i | i | · | · | · | ·
CCOC(=O)c1c(NC(=O)c2ccccc2C(=O)O)sc2c1CCCC2 | i | i | -4% | 37% | 14% | 4%
N/C(=C\c1ccccc1)c1ccncc1 | i | i | · | · | · | ·
CN(C(=O)CSc1nc2ccccc2[nH]1)c1ccc(F)cc1 | i | i | · | · | · | ·
O=C(CCCOc1ccccc1)N1CCN(S(=O)(=O)c2ccccc2)CC1 | i | i | -2% | · | 1% | ·
CCOc1ccc(-c2cnc3ccccc3n2)cc1 | i | ? | 6% | 3.5µM* | -2% | 8.9µM*
NC(=O)COC(=O)c1ccccc1Nc1ccc(SC(F)F)cc1 | i | i | -4% | 27% | 23µM* | 7%
O=C(Nc1ccc(F)c(Cl)c1)C1CC(=O)n2c(nc3ccccc32)N1 (stereo not given) | i | i | -1% | 3.5µM* | -3% | ?
Cc1cc(C)c(C#N)c(OCC(=O)c2ccc(Br)cc2)n1 | 5.8µM* | i | ? | ? | ? | -14%
Cc1cccc(Nc2nnc(SCC(=O)NC(=O)Nc3ccc4c(c3)OCCO4)s2)c1 | ? | ? | ? | ? | 23µM* | -8%
